“And” between values parts separate entries of the source, which are not always exact repeats. Identical values can stand only once. Unmarked numbers belong to inactive results. The source made the active and inactive calls.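 The calls were made as follows, unless noted: active = percent response above 42, roughly 3 SD of non-fluorescent test compounds; inactive = the rest.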

Beta-adrenergic receptor kinase 1 (Homo sapiens), sequence (P25098 whole entry, looked up): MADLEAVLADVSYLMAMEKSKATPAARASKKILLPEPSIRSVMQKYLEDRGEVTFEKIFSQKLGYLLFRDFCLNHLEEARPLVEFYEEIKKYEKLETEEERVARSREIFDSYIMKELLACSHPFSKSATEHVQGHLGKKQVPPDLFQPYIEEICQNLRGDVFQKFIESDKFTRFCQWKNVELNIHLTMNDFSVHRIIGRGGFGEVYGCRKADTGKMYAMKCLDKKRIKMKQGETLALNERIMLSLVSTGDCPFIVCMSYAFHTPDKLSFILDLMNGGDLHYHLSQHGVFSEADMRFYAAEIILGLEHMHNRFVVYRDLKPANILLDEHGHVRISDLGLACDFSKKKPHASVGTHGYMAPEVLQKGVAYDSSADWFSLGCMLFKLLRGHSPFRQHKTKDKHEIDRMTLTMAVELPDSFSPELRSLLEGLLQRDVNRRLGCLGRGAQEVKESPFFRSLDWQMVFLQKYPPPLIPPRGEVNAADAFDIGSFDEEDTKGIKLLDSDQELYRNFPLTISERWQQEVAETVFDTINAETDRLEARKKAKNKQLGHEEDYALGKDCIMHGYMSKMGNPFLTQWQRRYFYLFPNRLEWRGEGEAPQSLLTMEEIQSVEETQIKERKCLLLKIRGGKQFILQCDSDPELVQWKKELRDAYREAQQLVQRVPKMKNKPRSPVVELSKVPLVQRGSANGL

The first experiment addresses Beta-adrenergic receptor kinase 1 (Homo sapiens) (UniProt P25098). The experiment can be described thus: GRK2 binders displacing RNA aptamer, biochemical, validation, human GRK2, bead flow cytometry (AID 488806;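 active = aptamer binding inhibition above 30%, about 3 SD of noise from non-fluorescent compounds; inactive = inhibition at or below 30%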). The settings on record: bead-bound GRK2, FAM-aptamer displacement, at 10 µM, active compounds read high. (Flow cytometry measures light scatter and fluorescence of single cells or particles in a stream.)
Regarding `CN1C[C@H](CNC(=O)OCc2ccccc2)C[C@@H]2c3cccc4c3c(cn4C)C[C@H]21`, the aptamer binding inhibition was -1%.

Consider `C[N+]1(C)C2CCC1CC(OC(=O)C(CO)c1ccccc1)C2` (stereo not given), for which the aptamer binding inhibition is 5%.

`CCC1(c2ccccc2)C(=O)N(COC)C(=O)N(COC)C1=O`: the aptamer binding inhibition is 2%.

As to `CCn1c(O)c(C(=O)CC2NCCc3ccccc32)c(=O)n(CC)c1=S` (stereo not given), the aptamer binding inhibition was 1%.

Regarding `NC(=O)CN1CCCC1=O`, the aptamer binding inhibition is -4%.

Take `Cc1ccsc1C(=O)C1CCCN(Cc2cc3ccccc3o2)C1` (stereo not given): the aptamer binding inhibition was 1%.

In the case of `CN1C2CCC1CC(OC(=O)c1ccc(Cl)cc1)C2` (stereo not given), the aptamer binding inhibition is -1%.

Regarding `Cn1c(O)c(C=NCCc2c[nH]c3ccccc23)c(=O)n(C)c1=O`, the aptamer binding inhibition was 5%.

Consider `CC12CN3CC(C)(CN(C1)C3c1cccs1)C2=O` (stereo not given), for which the aptamer binding inhibition is 4%.

Take `[N-]=[N+]=CC(=O)OC[C@H](N)C(=O)O`: the aptamer binding inhibition is 5%.

Consider `COP(=O)(OC)C(O)C(Cl)(Cl)Cl` (stereo not given), for which the aptamer binding inhibition was 3%.

With `CC(C)[N+](C)(CCC(C(N)=O)(c1ccccc1)c1ccccc1)C(C)C`, the aptamer binding inhibition was 2%.

As to `C[C@@]1(CO)[C@H](O)CC[C@@]2(C)[C@H]1CC[C@H]1C[C@@H]3C[C@@]12CC[C@]3(O)CO`, the aptamer binding inhibition was 0%.

On to `O=C1CCCC2=C1C(c1cccnc1)Nc1ccccc1N2` (stereo not given), for which the aptamer binding inhibition is -2%.

Take `O=c1[nH]c(=S)n(-c2ccccc2)c(O)c1/C=N/N1CCCCC1c1cccnc1` (stereo not given): the aptamer binding inhibition was 4%.

`Clc1ccc(C2NCCc3[nH]cnc32)cc1` (stereo not given): the aptamer binding inhibition is -1%.

In the case of `Cc1ccc(-n2c(C)cc(/C=C3/C(=O)NC(=O)N(C)C3=O)c2C)cc1`, the aptamer binding inhibition was -5%.

Take `C[N+]1(C)CCc2cc3c(cc2[C@H]1[C@@H]1OC(=O)c2c1ccc1c2OCO1)OCO3`: the aptamer binding inhibition is -1% and 5%.

As for `COc1ccc(NC2=NCC(C)S2)cc1` (stereo not given), the aptamer binding inhibition is 2%.

For the molecule `CC12CN3CC(C)(CN(C1)C3c1cccs1)C2O` (stereo not given), the aptamer binding inhibition is 2%.

On to `O=C1NCCN2CCCC12` (stereo not given), for which the aptamer binding inhibition is 0%.

In the case of `NNC(=O)c1ccc(Cl)cc1`, the aptamer binding inhibition is -2%.

In the case of `CN1CCN(C(=O)OC2c3nccnc3C(=O)N2c2ccc(Cl)cn2)CC1` (stereo not given), the aptamer binding inhibition was 2%.

Turning to `O=c1[nH]c2ccccc2n1C1CCN(CCCC(c2ccc(F)cc2)c2ccc(F)cc2)CC1`, the aptamer binding inhibition was -13%.

With `O=C1NC(=O)C2(Cc3ccccc3N3CCCC32)C(=O)N1c1ccc(Cl)cc1` (stereo not given), the aptamer binding inhibition was 6%.

On to `CC1CCC[C@H](O)CCCCCc2cc(O)cc(O)c2C(=O)O1` (stereo not given in full), for which the aptamer binding inhibition is -3%.

Regarding `O=c1cccc2n1C[C@H]1C[C@@H]2CN2CCCC[C@@H]12`, the aptamer binding inhibition was -2%.

As to `CC(=O)OC1C2CCC1C(N1CCCC1)CC2` (stereo not given), the aptamer binding inhibition was 0%.

For `CCOc1ccc(C2C(C#N)=C(N)Oc3c2c(=O)oc2ccccc32)cc1` (stereo not given), the aptamer binding inhibition was 4%.

As for `COc1cc2c3cc1Oc1cc(ccc1O)C[C@@H]1c4c(cc(OC)c(O)c4Oc4ccc(cc4)C[C@H]3N(C)CC2)CCN1C`, the aptamer binding inhibition was 2%.

For the molecule `CN1CC[C@@]23CCCC[C@@H]2[C@@H]1Cc1ccc(O)cc13`, the aptamer binding inhibition was -1%.

In the case of `O=c1c2ccccc2[se]n1-c1ccccc1`, the aptamer binding inhibition is 5%.

Regarding `CC[N+]1(C)CCCC(OC(=O)C(O)(c2ccccc2)c2ccccc2)C1` (stereo not given), the aptamer binding inhibition is 4%.

On to `C[C@]12CCC(=O)C=C1CCC1C2CC[C@@]2(C)C1CC[C@@]2(O)CC#N` (stereo not given in full), for which the aptamer binding inhibition is 5%.

As to `C[C@H]1CC[C@@]2(C)[C@@H](CC[C@@H]3[C@@H]2CC[C@]2(C)[C@@H](O)CC[C@@H]32)C1`, the aptamer binding inhibition is 0%.

For `C[C@H]1OC[C@@H](C[N+](C)(C)C)O1`, the aptamer binding inhibition was 3%.

For `CC(C)(C)C(O)C(Oc1ccc(Cl)cc1)n1cncn1` (stereo not given), the aptamer binding inhibition was 2%.

Consider `C[C@@H]1O[C@@H](O[C@H]2C[C@@H](O)[C@]3(CO)[C@H]4[C@H](O)C[C@]5(C)[C@@H](C6COC(=O)C6)CC[C@]5(O)[C@@H]4CC[C@]3(O)C2)[C@H](O)[C@H](O)[C@H]1O` (stereo not given in full), for which the aptamer binding inhibition is 1%.

Regarding `CC(=O)c1ccc(-c2ccccc2)cc1`, the aptamer binding inhibition was -3%.

Regarding `CCOC(=O)c1cc2c(cn1)[nH]c1ccccc12`, the aptamer binding inhibition is 3%.

The target of the next experiment is Beta-2 adrenergic receptor (Homo sapiens) (UniProt P07550). The experiment can be described thus: agonist-induced loss of surface beta2AR – cell-based, FAP fluorogen, flow cytometry, validation set, pilot screen (AID 504459).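 Also: agonist-driven loss of surface beta2AR via internalization measured by FAP dye flow cytometry; reference of the scale not given here.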 The note with it: Am2.2-beta2AR cells, at 10 µM, active compounds read high.
Beta-2 adrenergic receptor (Homo sapiens), sequence (P07550 whole entry, looked up): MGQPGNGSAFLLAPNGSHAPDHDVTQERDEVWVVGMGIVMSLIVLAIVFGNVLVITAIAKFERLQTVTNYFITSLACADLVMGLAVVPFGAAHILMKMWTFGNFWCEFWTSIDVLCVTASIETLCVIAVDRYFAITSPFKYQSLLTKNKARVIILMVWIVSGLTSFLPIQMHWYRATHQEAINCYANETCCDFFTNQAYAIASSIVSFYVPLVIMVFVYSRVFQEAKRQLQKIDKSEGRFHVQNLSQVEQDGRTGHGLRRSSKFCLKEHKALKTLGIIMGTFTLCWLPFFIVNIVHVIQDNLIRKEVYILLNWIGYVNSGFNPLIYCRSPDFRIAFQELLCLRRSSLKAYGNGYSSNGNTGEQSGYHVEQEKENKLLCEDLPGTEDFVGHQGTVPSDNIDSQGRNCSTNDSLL
In the case of `CN1C[C@H](CNC(=O)OCc2ccccc2)C[C@@H]2c3cccc4c3c(cn4C)C[C@H]21`, the response is 13.7%.

Regarding `C[N+]1(C)C2CCC1CC(OC(=O)C(CO)c1ccccc1)C2` (stereo not given), the response was -0.63%.

Turning to `CCC1(c2ccccc2)C(=O)N(COC)C(=O)N(COC)C1=O`, the response is -14.8%.

On to `CCn1c(O)c(C(=O)CC2NCCc3ccccc32)c(=O)n(CC)c1=S` (stereo not given), for which the response is 20.4%.

Regarding `NC(=O)CN1CCCC1=O`, the response was -20.5%.

Take `Cc1ccsc1C(=O)C1CCCN(Cc2cc3ccccc3o2)C1` (stereo not given): the response is -13%.

`CN1C2CCC1CC(OC(=O)c1ccc(Cl)cc1)C2` (stereo not given): the response is -2.49%.

Consider `Cn1c(O)c(C=NCCc2c[nH]c3ccccc23)c(=O)n(C)c1=O`, for which the response is -8.95%.

Turning to `CC12CN3CC(C)(CN(C1)C3c1cccs1)C2=O` (stereo not given), the response is -0.2%.

Consider `[N-]=[N+]=CC(=O)OC[C@H](N)C(=O)O`, for which the response was -13%.

Consider `COP(=O)(OC)C(O)C(Cl)(Cl)Cl` (stereo not given), for which the response is -7.88%.

On to `CC(C)[N+](C)(CCC(C(N)=O)(c1ccccc1)c1ccccc1)C(C)C`, for which the response is 9.5%.

As to `C[C@@]1(CO)[C@H](O)CC[C@@]2(C)[C@H]1CC[C@H]1C[C@@H]3C[C@@]12CC[C@]3(O)CO`, the response is 0.18%.

As for `O=C1CCCC2=C1C(c1cccnc1)Nc1ccccc1N2` (stereo not given), the response is -5.46%.

Regarding `O=c1[nH]c(=S)n(-c2ccccc2)c(O)c1/C=N/N1CCCCC1c1cccnc1` (stereo not given), the response was 0.69%.

For `Clc1ccc(C2NCCc3[nH]cnc32)cc1` (stereo not given), the response is -11.3%.

Take `Cc1ccc(-n2c(C)cc(/C=C3/C(=O)NC(=O)N(C)C3=O)c2C)cc1`: the response was 3.21%.

`C[N+]1(C)CCc2cc3c(cc2[C@H]1[C@@H]1OC(=O)c2c1ccc1c2OCO1)OCO3`: the response was -0.95% and -3.71%.

As for `COc1ccc(NC2=NCC(C)S2)cc1` (stereo not given), the response is 5.38%.

For the molecule `CC12CN3CC(C)(CN(C1)C3c1cccs1)C2O` (stereo not given), the response was -7.61%.

In the case of `O=C1NCCN2CCCC12` (stereo not given), the response was 0.01%.

As to `NNC(=O)c1ccc(Cl)cc1`, the response was 7.16%.

In the case of `CN1CCN(C(=O)OC2c3nccnc3C(=O)N2c2ccc(Cl)cn2)CC1` (stereo not given), the response is -5.78%.

On to `O=c1[nH]c2ccccc2n1C1CCN(CCCC(c2ccc(F)cc2)c2ccc(F)cc2)CC1`, for which the response was 67.3% (active).

With `O=C1NC(=O)C2(Cc3ccccc3N3CCCC32)C(=O)N1c1ccc(Cl)cc1` (stereo not given), the response is -5.5%.

As for `CC1CCC[C@H](O)CCCCCc2cc(O)cc(O)c2C(=O)O1` (stereo not given in full), the response was -2.64%.

With `O=c1cccc2n1C[C@H]1C[C@@H]2CN2CCCC[C@@H]12`, the response is 2.05%.

For `CC(=O)OC1C2CCC1C(N1CCCC1)CC2` (stereo not given), the response was -10.9%.

As to `CCOc1ccc(C2C(C#N)=C(N)Oc3c2c(=O)oc2ccccc32)cc1` (stereo not given), the response was -0.19%.

For `COc1cc2c3cc1Oc1cc(ccc1O)C[C@@H]1c4c(cc(OC)c(O)c4Oc4ccc(cc4)C[C@H]3N(C)CC2)CCN1C`, the response is 17.5%.

`CN1CC[C@@]23CCCC[C@@H]2[C@@H]1Cc1ccc(O)cc13`: the response is 2.76%.

For the molecule `O=c1c2ccccc2[se]n1-c1ccccc1`, the response is 12.7%.

For the molecule `CC[N+]1(C)CCCC(OC(=O)C(O)(c2ccccc2)c2ccccc2)C1` (stereo not given), the response was -15.3%.

For the molecule `C[C@]12CCC(=O)C=C1CCC1C2CC[C@@]2(C)C1CC[C@@]2(O)CC#N` (stereo not given in full), the response was -3.28%.

Take `C[C@H]1CC[C@@]2(C)[C@@H](CC[C@@H]3[C@@H]2CC[C@]2(C)[C@@H](O)CC[C@@H]32)C1`: the response was 8.67%.

For `C[C@H]1OC[C@@H](C[N+](C)(C)C)O1`, the response is 2.48%.

Consider `CC(C)(C)C(O)C(Oc1ccc(Cl)cc1)n1cncn1` (stereo not given), for which the response is -29.1%.

Consider `C[C@@H]1O[C@@H](O[C@H]2C[C@@H](O)[C@]3(CO)[C@H]4[C@H](O)C[C@]5(C)[C@@H](C6COC(=O)C6)CC[C@]5(O)[C@@H]4CC[C@]3(O)C2)[C@H](O)[C@H](O)[C@H]1O` (stereo not given in full), for which the response was -12.8%.

As to `CC(=O)c1ccc(-c2ccccc2)cc1`, the response was 9.21%.

As for `CCOC(=O)c1cc2c(cn1)[nH]c1ccccc12`, the response was -5.72%.

These data come from PubChem BioAssay.
